Screening data: PubChem, National Center for Advancing Translational Sciences (NCATS)
Most compounds without a hit are left out; they make up all but 19% or so of the library.
TDP1 cell noCPT: qHTS for Inhibitors of human tyrosyl-DNA phosphodiesterase 1 (TDP1): qHTS in cells in absence of CPT. DT40 Tdp1-/- hTDP1 cells, no CPT, ATP luminescence, 48 h. Potency, µM (top dose mostly 46.2 µM), inactives show at the highest dose activity change, negative = growth inhibition, actives largely listed as inhibitors. 420,000 tested, 15% active. AID 686978, 2013; further: potency means the concentration at half of the fitted maximal effect; nearly all actives have a fitted effect of over 55% in size
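DT40 Tdp1-/-;hTDP1 cells, no CPT (DMSO vehicle only), 400 cells/well; compounds pin-transferred; ≥48 hr, 37 °C; CellTiter-Glo 30 min RT dark, luminescence read.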
IL-1B inflam inh: blocks inflammasome-driven IL-1 beta release; activity change, % at 57.5 µM; AID 743279; THP-1 LPS/ATP IL-1B secretion, AlphaLISA, 16 h; stronger effect = lower value; 360,000 tested, 4.7% active; in the data active means activity change below about -50%; inconclusive means mostly about -30% to -49%
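THP-1 cells pretreated 1 hr with compounds (up to 57.5 uM final), then stimulated with LPS (250 ng/mL final) plus ATP (1.25 mM final); secreted IL-1B measured by AlphaLISA after 16 hr, decreased signal indicating inhibition.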
TDP1 inh: blocks human tyrosyl-DNA phosphodiesterase 1. Q9NUW8. recombinant TDP1, AlphaScreen DNA substrate cleavage. Potency, µM (highest dose often 130 µM), for the others: at the top dose activity change, negative = inhibition, hits mostly inhibitors. 350,000 tested, 0.28% active. AID 485290; further: potency means the concentration at half of the fitted maximal effect; nearly all actives have a fitted effect of over 40% in size
Target sequence (Q9NUW8 whole entry, looked up): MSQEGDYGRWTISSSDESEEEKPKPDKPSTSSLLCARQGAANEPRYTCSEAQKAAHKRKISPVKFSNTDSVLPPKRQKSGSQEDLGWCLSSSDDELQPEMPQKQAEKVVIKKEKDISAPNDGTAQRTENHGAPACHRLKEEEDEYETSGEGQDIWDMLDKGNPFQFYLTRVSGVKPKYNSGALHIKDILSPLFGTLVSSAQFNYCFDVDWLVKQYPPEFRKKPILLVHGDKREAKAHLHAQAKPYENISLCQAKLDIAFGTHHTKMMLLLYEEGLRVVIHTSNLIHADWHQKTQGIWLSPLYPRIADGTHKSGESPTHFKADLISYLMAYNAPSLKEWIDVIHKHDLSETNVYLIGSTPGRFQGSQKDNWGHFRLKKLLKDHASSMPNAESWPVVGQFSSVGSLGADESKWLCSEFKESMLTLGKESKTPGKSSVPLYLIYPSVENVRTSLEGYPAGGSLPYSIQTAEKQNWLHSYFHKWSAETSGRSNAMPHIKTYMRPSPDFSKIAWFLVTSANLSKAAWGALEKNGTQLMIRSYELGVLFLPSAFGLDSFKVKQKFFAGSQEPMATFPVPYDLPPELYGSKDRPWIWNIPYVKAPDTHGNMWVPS
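Tdp1 1 nM final; 15 min RT w/ cpd; substrate 15 nM, 5 min; beads 10 ug/ml, 10 min; AlphaScreen read. Neg ctrl: no enzyme.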
DT40 TDP1 CPT: growth inhibition of DT40 Tdp1-/-;hTDP1 cells with camptothecin (screen for TDP1 inhibitors) | chicken DT40 Tdp1-/-;hTDP1 cells + 20 nM CPT, ATP luminescence, 48 h | Potency, µM (top dose mostly 46.2 µM), without a hit: at the top dose activity change, negative = growth inhibition, hits mostly inhibitors | 420,000 tested, 12% active; further: potency means the concentration at half of the fitted maximal effect; nearly all actives have a fitted effect of over 55% in size
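Cell growth measured by CellTiter-Glo luminescence after a minimum 48 h, 37 C compound exposure with 20 nM CPT in Tdp1-knockout DT40 cells stably expressing hTDP1, seeded 400/well; qHTS titration format.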
Giardia kill: kills Giardia lamblia | Giardia lamblia trophozoite viability | activity change, % at 7.66 µM, hits read low | 340,000 tested, 0.15% active; in the data active means activity change below about -80%; inconclusive means between about -30% and that limit;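 further: parasites exposed to compound for two days anaerobically before the ATP read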
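Media and compound were dispensed first, then trophozoites at 100 cells/well; plates sat 48 hrs at 37 deg C without oxygen before ATP luminescence reagent was added and read after 15-30 min at room temperature.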
ELG1 repair inh: blocks ELG1-dependent DNA repair in HEK293T cells; Potency, µM (doses to about 46.1 µM), without a hit: at the top dose activity change, negative = inhibition, most hits filed as inhibitors; HEK293T ELG1-luciferase reporter, luminescence, 16 h; DNA damage induced by 5-fluorouridine; 330,000 tested, 2.3% active; further: potency means the concentration at half of the fitted maximal effect; nearly all actives have a fitted effect of over 55% in size
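Luminescence from the luciferase reporter, measured 30 min after ONE-Glo reagent at room temperature, was the read-out. Beforehand, 2,000 cells per well were exposed for 16 hr at 37 °C to 5-fluorouridine together with compound or vehicle.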
* hit, by the source's call; [ ] = dose if it differs, or a comment. Unless noted, the call rests on the fitted dose curve; in most records, active means well fitted curve in the direction sought with a large enough effect; inconclusive means small, poorly fitted or top-dose-only effect, or another doubt; inactive means no such curve, though single readings can be large; an effect the other way counts as inactive or inconclusive. On the % scale 0 is the no-effect control and ±100 the full control effect.

Results for CN(c1ccccc1)S(=O)(=O)c1ccc(Cl)c(C(=O)Nc2ccc(-c3nc4ccccc4[nH]3)cc2)c1 ?
TDP1 cell noCPT: 18µM*; IL-1B inflam inh: 11; TDP1 inh: 1%; DT40 TDP1 CPT: 18µM*; Giardia kill: -1; ELG1 repair inh: inconclusive

What do the screens show for `CC(CCc1ccccc1)NC(=O)CCN1N=C(c2ccccc2)CCC1=O` (centres undefined)?
TDP1 cell noCPT: -12%; IL-1B inflam inh: inconclusive; TDP1 inh: 0%; DT40 TDP1 CPT: 1%; Giardia kill: -4; ELG1 repair inh: inconclusive

Results for C[C@H](NC(=O)c1[nH]cnc1C(=O)Nc1ccccc1F)c1ccccc1 ?
TDP1 cell noCPT: 16µM*; IL-1B inflam inh: 30; DT40 TDP1 CPT: inconclusive

Results for CCc1ccc(NC(=O)C2CCCN2S(=O)(=O)c2ccc3c(c2)CCCC(=O)N3)cc1 (centres undefined) ?
TDP1 cell noCPT: 18µM*; TDP1 inh: 3%; DT40 TDP1 CPT: 16µM*

Results for COc1ccc(C(=O)CCN2CCN(c3ccccc3F)CC2)cc1 ?
TDP1 cell noCPT: 3.7µM*; IL-1B inflam inh: 0; TDP1 inh: 5%; DT40 TDP1 CPT: 4.6µM*; Giardia kill: 2; ELG1 repair inh: inconclusive

What do the screens show for `O=Cc1[nH]c2ccccc2c1N(C(=O)CCl)c1ccccc1`?
TDP1 cell noCPT: 15µM*; TDP1 inh: 1%; DT40 TDP1 CPT: 10µM*; Giardia kill: 2; ELG1 repair inh: inconclusive

How did NC(=O)C1CCCN(Cc2ccc3c(c2)CN(Cc2cn[nH]c2-c2ccc(F)cc2)CCO3)C1 (centres undefined) do in these assays?
TDP1 cell noCPT: -12%; DT40 TDP1 CPT: 15%[9.04 µM]

Results for CCc1ccc(CN(C)CC(=O)Nc2ccc3c(c2)CCC3)cc1 ?
TDP1 cell noCPT: inconclusive; IL-1B inflam inh: 19; TDP1 inh: -6%; DT40 TDP1 CPT: inconclusive; Giardia kill: 0; ELG1 repair inh: -26%

Results for O=S(=O)(CCN1CCCCC1)CCS(=O)(=O)CCN1CCCCC1 ?
TDP1 cell noCPT: -27%; IL-1B inflam inh: -71*; DT40 TDP1 CPT: inconclusive; Giardia kill: 6

How did CCCCNC(=O)CSc1nc(CCC)nc2ccccc12 do in these assays?
TDP1 cell noCPT: 23µM*; IL-1B inflam inh: -14; TDP1 inh: 5%; DT40 TDP1 CPT: 23µM*; Giardia kill: 34; ELG1 repair inh: -10%

What do the screens show for `N#Cc1ccc(S(=O)(=O)N2CCN(C(=O)c3cn(-c4ccccc4)nc3-c3cccnc3)CC2)cc1`?
TDP1 cell noCPT: -6%; IL-1B inflam inh: -9; DT40 TDP1 CPT: 2%; Giardia kill: -23

How did NC(=O)CC(NC(=O)Cc1ccc(Br)cc1)c1ccc(N2CCN(c3ccccc3)CC2)c([N+](=O)[O-])c1 (centres undefined) do in these assays?
TDP1 cell noCPT: inconclusive; IL-1B inflam inh: 20; TDP1 inh: 1%; DT40 TDP1 CPT: 16µM*; Giardia kill: -6; ELG1 repair inh: -7%

What do the screens show for `CCn1cc(S(=O)(=O)c2ccc(Cl)cc2)c(=O)c2cc(OC)ccc21`?
TDP1 cell noCPT: 3%; IL-1B inflam inh: -9; TDP1 inh: 2%; DT40 TDP1 CPT: -11%; Giardia kill: -9; ELG1 repair inh: -9%

Results for COC(=O)[C@]1(C)CCC[C@@]2(C)C3CC[C@@]4(C)C[C@]3(CCC21)CC(=O)N4C (some centres undefined) ?
TDP1 cell noCPT: inconclusive; IL-1B inflam inh: -5; TDP1 inh: 2%; DT40 TDP1 CPT: inconclusive; Giardia kill: 4; ELG1 repair inh: -1%

How did Nc1ccc2cccc(O)c2c1 do in these assays?
TDP1 cell noCPT: 13µM*; IL-1B inflam inh: 20; DT40 TDP1 CPT: inconclusive; Giardia kill: 2
